# Laboratory results reported in PMC8384837, “Expanding the binding specificity for RNA recognition by a PUF domain”.
# Tests used:
# Assay in all cases: yeast three-hybrid, YBZ-1, SC-Leu-His + 0.5 mM 3-AT, 4 days
# Conditions in all cases: tags: N-Gal4 AD-HA kept; label: inside an RPR1-promoter hybrid RNA with tandem MS2 sites; ssRNA
# [1] = target: PUM1 PUF domain R8-RHN (Homo sapiens, UniProt Q14671 828-1176, N1122R;Y1123H;Q1126N)
# How it was run: (§1)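 Pumilio-1 PUF domain libraries, randomized at the three base-contacting residues of each repeat, were co-expressed with matching RNA elements from a centromeric plasmid in strain YBZ-1, which carries a LexA–MS2 coat fusion and a HIS3 reporter. Transformants grew for four days on SC-Leu (input) or on SC-Leu-His + 0.5 mM 3-AT (selection), and the repeat regions were PCR-amplified and Illumina-sequenced. The interaction score is the log change in variant frequency from input to selection. That logarithm is base 2, with a pseudocount of 1 where a variant was absent.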
# [2] = target: PUM1 PUF domain R8-TWN (Homo sapiens, UniProt Q14671 828-1176, N1122T;Y1123W;Q1126N)
# How it was run: as §1
# [3] = target: PUM1 PUF domain R8-RFN (Homo sapiens, UniProt Q14671 828-1176, N1122R;Y1123F;Q1126N)
# How it was run: as §1
# [4] = target: PUM1 PUF domain R1-YKR (Homo sapiens, UniProt Q14671 828-1176, S863Y;R864K;Q867R)
# How it was run: as §1
# [5] = target: PUM1 PUF domain R1-RRR (Homo sapiens, UniProt Q14671 828-1176, S863R;Q867R)
# How it was run: as §1
# [6] = target: PUM1 PUF domain R1-RAQ (Homo sapiens, UniProt Q14671 828-1176, S863R;R864A)
# How it was run: as §1
# [7] = target: PUM1 PUF domain R1-KVE (Homo sapiens, UniProt Q14671 828-1176, S863K;R864V;Q867E)
# How it was run: as §1
# [8] = target: PUM1 PUF domain R5-KGG (Homo sapiens, UniProt Q14671 828-1176, C1007K;R1008G;Q1011G)
# How it was run: as §1
# [9] = target: PUM1 PUF domain R1-VWK (Homo sapiens, UniProt Q14671 828-1176, S863V;R864W;Q867K)
# How it was run: as §1
# [10] = target: PUM1 PUF domain R1-NIS (Homo sapiens, UniProt Q14671 828-1176, S863N;R864I;Q867S)
# How it was run: as §1
# [11] = target: PUM1 PUF domain R4-CPL (Homo sapiens, UniProt Q14671 828-1176, N971C;H972P;Q975L)
# How it was run: as §1
# [12] = target: PUM1 PUF domain R4-FGQ (Homo sapiens, UniProt Q14671 828-1176, N971F;H972G)
# How it was run: as §1
# [13] = target: PUM1 PUF domain R4-NFQ (Homo sapiens, UniProt Q14671 828-1176, H972F)
# How it was run: as §1
# [14] = target: PUM1 PUF domain R3-YRS (Homo sapiens, UniProt Q14671 828-1176, C935Y;Q939S)
# How it was run: as §1
# [15] = target: PUM1 PUF domain R3-CNT (Homo sapiens, UniProt Q14671 828-1176, R936N;Q939T)
# How it was run: as §1
# [16] = target: PUM1 PUF domain R3-FFA (Homo sapiens, UniProt Q14671 828-1176, C935F;R936F;Q939A)
# How it was run: as §1
# [17] = target: PUM1 PUF domain R5-KSN (Homo sapiens, UniProt Q14671 828-1176, C1007K;R1008S;Q1011N)
# How it was run: as §1
# [18] = target: PUM1 PUF domain R3-YWR (Homo sapiens, UniProt Q14671 828-1176, C935Y;R936W;Q939R)
# How it was run: as §1
# [19] = target: PUM1 PUF domain R3-LRM (Homo sapiens, UniProt Q14671 828-1176, C935L;Q939M)
# How it was run: as §1
# [20] = target: PUM1 PUF domain R2-AVA (Homo sapiens, UniProt Q14671 828-1176, N899A;Y900V;Q903A)
# How it was run: as §1
# Chain of PUM1 PUF domain R1-RAQ (Q14671 828-1176 S863R/R864A): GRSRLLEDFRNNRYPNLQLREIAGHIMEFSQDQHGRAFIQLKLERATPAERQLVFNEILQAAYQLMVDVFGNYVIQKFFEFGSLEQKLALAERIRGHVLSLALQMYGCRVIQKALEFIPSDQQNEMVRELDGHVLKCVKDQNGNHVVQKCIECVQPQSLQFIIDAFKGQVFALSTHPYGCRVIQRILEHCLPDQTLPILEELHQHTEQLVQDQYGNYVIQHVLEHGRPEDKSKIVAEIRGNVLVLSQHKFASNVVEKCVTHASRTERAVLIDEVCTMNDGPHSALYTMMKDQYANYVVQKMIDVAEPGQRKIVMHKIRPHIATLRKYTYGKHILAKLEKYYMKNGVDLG
# Chain of PUM1 PUF domain R4-CPL (Q14671 828-1176 N971C/H972P/Q975L): as the sequence (Q14671 828-1176 S863R/R864A) above, with R36S, A37R, N144C, H145P, Q148L counted along it
# Chain of PUM1 PUF domain R3-FFA (Q14671 828-1176 C935F/R936F/Q939A): as the sequence (Q14671 828-1176 S863R/R864A) above, with R36S, A37R, C108F, R109F, Q112A counted along it
# Chain of PUM1 PUF domain R1-KVE (Q14671 828-1176 S863K/R864V/Q867E): as the sequence (Q14671 828-1176 S863R/R864A) above, with R36K, A37V, Q40E counted along it
# Chain of PUM1 PUF domain R3-YRS (Q14671 828-1176 C935Y/Q939S): as the sequence (Q14671 828-1176 S863R/R864A) above, with R36S, A37R, C108Y, Q112S counted along it
# Chain of PUM1 PUF domain R1-RRR (Q14671 828-1176 S863R/Q867R): as the sequence (Q14671 828-1176 S863R/R864A) above, with A37R, Q40R counted along it
# Chain of PUM1 PUF domain R5-KGG (Q14671 828-1176 C1007K/R1008G/Q1011G): as the sequence (Q14671 828-1176 S863R/R864A) above, with R36S, A37R, C180K, R181G, Q184G counted along it
# Chain of PUM1 PUF domain R8-RFN (Q14671 828-1176 N1122R/Y1123F/Q1126N): as the sequence (Q14671 828-1176 S863R/R864A) above, with R36S, A37R, N295R, Y296F, Q299N counted along it
# Chain of PUM1 PUF domain R1-NIS (Q14671 828-1176 S863N/R864I/Q867S): as the sequence (Q14671 828-1176 S863R/R864A) above, with R36N, A37I, Q40S counted along it
# Chain of PUM1 PUF domain R4-FGQ (Q14671 828-1176 N971F/H972G): as the sequence (Q14671 828-1176 S863R/R864A) above, with R36S, A37R, N144F, H145G counted along it
# Chain of PUM1 PUF domain R5-KSN (Q14671 828-1176 C1007K/R1008S/Q1011N): as the sequence (Q14671 828-1176 S863R/R864A) above, with R36S, A37R, C180K, R181S, Q184N counted along it
# Chain of PUM1 PUF domain R4-NFQ (Q14671 828-1176 H972F): as the sequence (Q14671 828-1176 S863R/R864A) above, with R36S, A37R, H145F counted along it
# Chain of PUM1 PUF domain R3-LRM (Q14671 828-1176 C935L/Q939M): as the sequence (Q14671 828-1176 S863R/R864A) above, with R36S, A37R, C108L, Q112M counted along it
# Chain of PUM1 PUF domain R1-VWK (Q14671 828-1176 S863V/R864W/Q867K): as the sequence (Q14671 828-1176 S863R/R864A) above, with R36V, A37W, Q40K counted along it
# Chain of PUM1 PUF domain R3-YWR (Q14671 828-1176 C935Y/R936W/Q939R): as the sequence (Q14671 828-1176 S863R/R864A) above, with R36S, A37R, C108Y, R109W, Q112R counted along it
# Chain of PUM1 PUF domain R3-CNT (Q14671 828-1176 R936N/Q939T): as the sequence (Q14671 828-1176 S863R/R864A) above, with R36S, A37R, R109N, Q112T counted along it
# Chain of PUM1 PUF domain R8-TWN (Q14671 828-1176 N1122T/Y1123W/Q1126N): as the sequence (Q14671 828-1176 S863R/R864A) above, with R36S, A37R, N295T, Y296W, Q299N counted along it
# Chain of PUM1 PUF domain R8-RHN (Q14671 828-1176 N1122R/Y1123H/Q1126N): as the sequence (Q14671 828-1176 S863R/R864A) above, with R36S, A37R, N295R, Y296H, Q299N counted along it
# Chain of PUM1 PUF domain R2-AVA (Q14671 828-1176 N899A/Y900V/Q903A): as the sequence (Q14671 828-1176 S863R/R864A) above, with R36S, A37R, N72A, Y73V, Q76A counted along it
# Chain of PUM1 PUF domain R1-YKR (Q14671 828-1176 S863Y/R864K/Q867R): as the sequence (Q14671 828-1176 S863R/R864A) above, with R36Y, A37K, Q40R counted along it
sequence,measurement,setting,value
GGCUAGAACUAGUGGAUCCCCCGGCGCCCGGCGGCUCGAGCCCGGGUAAGCGUAAAUAGUCUGCAUGCCGCCGGGCGCCAUGCCUGCAGGUCGACUCUAGAAAACAUG,binding signal,[1],5.56 log2 enrichment (interaction score)
same,binding signal,[2],2.51 log2 enrichment (interaction score)
same,binding signal,[3],2.57 log2 enrichment (interaction score)
GGCUAGAACUAGUGGAUCCCCCGGCGCCCGGCGGCUCGAGCCCGGGUAAGUGUAAAUCGUCUGCAUGCCGCCGGGCGCCAUGCCUGCAGGUCGACUCUAGAAAACAUG,binding signal,[4],8.91 log2 enrichment (interaction score)
same,binding signal,[5],2.46 log2 enrichment (interaction score)
same,binding signal,[6],2.93 log2 enrichment (interaction score)
same,binding signal,[7],3.75 log2 enrichment (interaction score)
GGCUAGAACUAGUGGAUCCCCCGGCGCCCGGCGGCUCGAGCCCGGGUAAGUGUUAAUAGUCUGCAUGCCGCCGGGCGCCAUGCCUGCAGGUCGACUCUAGAAAACAUG,binding signal,[8],2.27 log2 enrichment (interaction score)
GGCUAGAACUAGUGGAUCCCCCGGCGCCCGGCGGCUCGAGCCCGGGUAAGUGUAAAUUGUCUGCAUGCCGCCGGGCGCCAUGCCUGCAGGUCGACUCUAGAAAACAUG,binding signal,[5],2.49 log2 enrichment (interaction score)
same,binding signal,[6],2.71 log2 enrichment (interaction score)
same,binding signal,[7],3.9 log2 enrichment (interaction score)
same,binding signal,[9],3.24 log2 enrichment (interaction score)
same,binding signal,[10],6.67 log2 enrichment (interaction score)
GGCUAGAACUAGUGGAUCCCCCGGCGCCCGGCGGCUCGAGCCCGGGUAAGUGUAUAUAGUCUGCAUGCCGCCGGGCGCCAUGCCUGCAGGUCGACUCUAGAAAACAUG,binding signal,[11],1.78 log2 enrichment (interaction score)
same,binding signal,[12],3.63 log2 enrichment (interaction score)
same,binding signal,[13],2.34 log2 enrichment (interaction score)
GGCUAGAACUAGUGGAUCCCCCGGCGCCCGGCGGCUCGAGCCCGGGUAAGUGUAAAUGGUCUGCAUGCCGCCGGGCGCCAUGCCUGCAGGUCGACUCUAGAAAACAUG,binding signal,[6],1.23 log2 enrichment (interaction score)
GGCUAGAACUAGUGGAUCCCCCGGCGCCCGGCGGCUCGAGCCCGGGUAAGUGUAAAUAGUCUGCAUGCCGCCGGGCGCCAUGCCUGCAGGUCGACUCUAGAAAACAUG,binding signal,[11],3.68 log2 enrichment (interaction score)
same,binding signal,[14],1.29 log2 enrichment (interaction score)
same,binding signal,[15],2.18 log2 enrichment (interaction score)
same,binding signal,[3],2.38 log2 enrichment (interaction score)
GGCUAGAACUAGUGGAUCCCCCGGCGCCCGGCGGCUCGAGCCCGGGUAAGUGUAAUUAGUCUGCAUGCCGCCGGGCGCCAUGCCUGCAGGUCGACUCUAGAAAACAUG,binding signal,[16],4.46 log2 enrichment (interaction score)
GGCUAGAACUAGUGGAUCCCCCGGCGCCCGGCGGCUCGAGCCCGGGUAAGUGUCAAUAGUCUGCAUGCCGCCGGGCGCCAUGCCUGCAGGUCGACUCUAGAAAACAUG,binding signal,[17],3.85 log2 enrichment (interaction score)
same,binding signal,[8],2.89 log2 enrichment (interaction score)
GGCUAGAACUAGUGGAUCCCCCGGCGCCCGGCGGCUCGAGCCCGGGUAAGUGUAAGUAGUCUGCAUGCCGCCGGGCGCCAUGCCUGCAGGUCGACUCUAGAAAACAUG,binding signal,[18],5.62 log2 enrichment (interaction score)
same,binding signal,[14],4.29 log2 enrichment (interaction score)
same,binding signal,[16],8.18 log2 enrichment (interaction score)
same,binding signal,[19],3.32 log2 enrichment (interaction score)
GGCUAGAACUAGUGGAUCCCCCGGCGCCCGGCGGCUCGAGCCCGGGUAAGUGUAAAGAGUCUGCAUGCCGCCGGGCGCCAUGCCUGCAGGUCGACUCUAGAAAACAUG,binding signal,[20],2.41 log2 enrichment (interaction score)
